The campaign covered roughly 310,000 compounds. About 18,000 (5.8%) were called active. Inconclusive results (about 22%) are left out. Only a selection was taken, and actives are over-represented in it overall. A number with no mark means an inactive call. The call rests on the fitted dose curve; in most records, active means well fitted inhibition curve with a large enough effect; inconclusive means small, poorly fitted or top-dose-only effect, or another doubt; inactive means no such curve, though single readings can be large or run the other way.
Test: Primary qHTS for delayed death inhibitors of the malarial parasite plastid, 48 hour incubation
Settings: P. falciparum luciferase growth in erythrocytes; series mostly up to 28.7 µM; activity change, negative = inhibition: at the top concentration
In short: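 Here the parasites carry a stable luciferase gene and grow inside erythrocytes in Albumax-based RPMI medium with compound for one erythrocytic cycle. Activity is scored as loss of luminescent signal.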
On the % scale 0 is the no-effect control and ±100 the full control effect; potency means the concentration at half of the fitted maximal effect.

SMILES	activity change, negative = inhibition	Potency
Cc1cccc([C@@H]2[C@@H]3C(=O)N(C)C(=O)[C@@H]3[C@@H]3C(=O)Nc4ccccc4C(=O)N23)c1	24.5%	
Nc1c(N(CCCO)C(=O)C2CCCC2)c(=O)[nH]c(=O)n1Cc1ccccc1	3.41%	
CC(C)(C)n1nnnc1C(c1ccccc1F)N1CCN(C(=O)c2ccco2)CC1 (centres undefined)	-24.8%	
COc1cc(/C=N/NC(=O)Cc2ccccc2)cc(OC)c1OC	6.42%	
CCOc1cc(/C=N/Nc2cc(C)nc3ccc(C)cc23)ccc1O	30.6%	
COc1cc2c(cc1NC(=O)CN1CCN(S(=O)(=O)c3ccc(F)cc3)CC1)oc1ccccc12		10.4 µM (active)
O=C(CCS(=O)(=O)c1ccccc1)NC1CCCC1	122%	
CC1CCc2[nH]c3ccc(C(=O)N(C)CC(=O)Nc4cccc(F)c4)cc3c2C1 (centres undefined)	-27.2%	
COc1cccc(CNCc2ccc3c(c2)OCO3)c1	-0.266%	
Cc1ccc(N2CC(C(=O)Nc3cc(Cl)ccc3-n3cncn3)CC2=O)cc1 (centres undefined)	-22.5%	
O=C(NCCCn1ccnc1)Nc1ccc(Cl)cc1Cl	-10.3%	
COc1ccc(C(=O)NC(C)Cn2nc(C)cc2C)cc1OC1CCN(C(C)=O)CC1 (centres undefined)	-1.41%	
CCC(C(=O)N1CCN(S(=O)(=O)c2sc(C(=O)O)c(C)c2C(=O)O)CC1)c1ccccc1 (centres undefined)	-4.44%	
O=C(Nc1cccc(F)c1)[C@@H]1CCCN1	-9.54%	
Cc1cc(NC(=O)COc2ccc(Cl)cc2Cl)n(CCC#N)n1	59.7%	
COc1ccc(NC(=O)CCCNC(=O)Cn2cnc3sc4c(c3c2=O)CCCC4)cc1OC	-4.7%	
CC1CC(C)CN(C(=O)C2CC(=O)N(c3ccc(F)cc3)C2)C1 (centres undefined)	16.7%	
Cc1ccc2c(cnn2C(=O)CCC(=O)NC2CCCC2)c1	7.75%	
Cc1cc(C)c(NC(=O)CN2CCCCCC2)c(C)c1	49.9%	
CNC(=O)O/N=C(\N)Cc1csc2ccc(Cl)cc12		3.7 µM (active)
Cc1ccccc1NC(=O)COc1cccc2c1CCNC2=O	-6.39%	
Cc1ccc(S(=O)(=O)N(CC(=O)NCc2ccco2)c2ccccc2C)cc1	-27.1%	
COc1ccc2c(C)cc(SCC(=O)NCC3CCCO3)nc2c1 (centres undefined)	-1.67%	
O=c1ccc(S(=O)(=O)N2CCCC2)cn1Cc1nc(-c2ccccc2)no1	-21.1%	
COc1ccc(Nc2ncc(C(=O)N3CCN(c4ccccc4OC)CC3)c3ccccc23)cc1		11.7 µM (active)

SMILES	activity change, negative = inhibition	Potency
Cn1ccc(NC(=O)Nc2ccc(Cl)cc2)n1	50.8%	
Cc1cccnc1NC(=O)Cn1c(=O)oc2ccccc21	-5.88%	
CSCC[C@H](NC(=O)N1CCn2c1nc1ccccc12)C(=O)NC1CCCCC1	-18.4%	
CCOC(=O)CC1COCCN1C(=O)c1cc(COc2ccc(F)c(F)c2)on1 (centres undefined)	-0.834%	
CC(C)CC(=O)c1c[nH]c(C(=O)NCc2ccccc2)c1	-10.2%	
C=CCOc1ccc(/C=C/C(=O)OCC(=O)NC2CCCCCC2)cc1	26.8%	
COc1ccc(CCc2nc(-c3cccs3)no2)cc1	66%	
COc1ccc(N(CC(=O)NCC2CCCO2)C(=O)CCC(=O)Nc2nccs2)c(OC)c1 (centres undefined)	-20.9%	
Cn1c(SCC(=O)N2CCOCC2)nnc1-c1ccc2ncccc2c1	17%	
O=C1C(=O)N(CCCO)C(c2ccccc2)/C1=C(\O)c1ccc(Br)cc1 (centres undefined)	-14.6%	
O=C(CCc1c[nH]c2ccccc12)NCCOc1ccccc1	-18.4%	
Nc1ccccc1SC(C[N+](=O)[O-])c1ccccc1 (centres undefined)		4.15 µM (active)
CSc1ccccc1NC(=O)c1ccc2c(c1)CCN2S(C)(=O)=O	41.5%	
Cc1cc(C)cc(OCC(=O)OCC(=O)NC2CCCC2)c1	54.4%	
CCC(=O)Nc1nc2ccccc2n1Cc1ccccc1C		1.47 µM (active)
COc1ccccc1N(C)S(=O)(=O)c1ccc(Cl)c(C(=O)N2CCC(C(N)=O)CC2)c1	-11.5%	
CCn1c2ccccc2c2cc(NC(=O)C/C(C)=N/NC(=O)c3ccccc3N)ccc21		11.7 µM (active)
Cn1c(=O)n(C)c2cc(S(=O)(=O)Nc3ccc(F)cc3)ccc21	0.288%	
COc1ccc(CCN2C(=O)C(C)=C(C)C2=O)cc1OC	11%	
Cn1nnnc1SCc1cc(=O)[nH]c2ccccc12	10.9%	
COc1ccc(S(=O)(=O)NCC(c2ccco2)N2CCOCC2)cc1 (centres undefined)	-6.97%	
COc1ccc(-n2nc(C(=O)Nc3cc(OC)c(OC)c(OC)c3)c3ccccc3c2=O)c(OC)c1	26.5%	
CCn1c(=S)sc2c(=O)n(CC(=O)Nc3ccc(OC)cc3)c(C)nc21	33.1%	
Cc1ccc(S(=O)(=O)CCC(=O)OCC(=O)NCCc2ccc(S(N)(=O)=O)cc2)cc1	-10.4%	
Cc1ccc(C)c2[nH]c(=O)c(CN(Cc3cccnc3)C(=S)NCc3ccco3)cc12		9.28 µM (active)

SMILES	activity change, negative = inhibition	Potency
COc1ccc(CCNC(=O)COC(=O)C2CC2C)cc1 (centres undefined)	-4.46%	
CCN1CCN(c2c(Cl)cccc2NC(=O)c2ccc(Br)o2)CC1	0%	
O=C(COc1coc(CN2CCN(c3ccccc3)CC2)cc1=O)Nc1ccccc1F	-15.8%	
CC(=O)c1ccc(-n2nnnc2SCC(=O)N2CCN(C(=O)c3ccco3)CC2)cc1	-23.9%	
O=C(NCCCN1CCCC1=O)c1cccc(S(=O)(=O)NCc2ccccc2)c1	2.77%	
CSc1ccc(C(=O)C2CCCN(Cc3ccn[nH]3)C2)cc1 (centres undefined)	6.4%	
NC(=O)C1CCN(C(=O)COc2ccc3c4c(c(=O)oc3c2)CCC4)CC1	-3.55%	
CC(C)C1N=C2c3ccccc3N=C(SCC(=O)c3ccc(O)c(O)c3)N2C1=O (centres undefined)		11.7 µM (active)
CCC(=O)Nc1ccc(Nc2nc(Cl)nc(Nc3ccc(NC(=O)CC)cc3)n2)cc1	21.1%	
Cn1c(CC(=O)Nc2ccc(F)cc2)nnc1SCC(=O)NC1CCCCC1	11.3%	
Cc1cnc(C)c(N2CCN(C(=O)C3CCC(=O)N(CCc4cccc(F)c4)C3)CC2)n1 (centres undefined)	-9.75%	
CC1C(=O)C(C)C(c2ccc(O)cc2)NC1c1ccc(O)cc1 (centres undefined)		6.57 µM (active)
C[n+]1cc(-c2ccccc2)oc1-c1ccccc1	79.7%	
Cc1ccc(S(=O)(=O)N(Cc2ccc(Cl)cc2)c2ccccc2C(=O)NCc2cccnc2)cc1		13.1 µM (active)
CCCNC(=O)c1ccc(N2CCC3(CC2)CC(c2cccc(Br)c2)=NO3)c(NC(=O)c2ccco2)c1		0.738 µM (active)
COc1ccccc1OCC(=O)Nc1ccccc1C(=O)NC1CC1	7.53%	
O=C(CN1CCN(S(=O)(=O)c2ccc(F)cc2)CC1)Nc1ccccc1F	-3.52%	
N[C@@H](Cc1ccccc1)C(=O)N1CCOCC1	23.4%	
Cc1ccc(OCC(=O)NC(C)c2ccccc2)cc1C (centres undefined)	-4.35%	
CC1CC1C(=O)OCC(=O)Nc1cccc(F)c1 (centres undefined)	-18.9%	
Cc1cccc(NC(=O)c2ccc([N+](=O)[O-])o2)c1		13.1 µM (active)
COc1ccc(CCNC(=O)COc2ccc3c(c2)OCO3)cc1	8.33%	
CC(C)(C)OC(=O)N1CCC(NC(=O)c2[nH]cnc2C(=O)N[C@@H](Cc2ccccc2)C(=O)OCc2ccccc2)CC1		0.928 µM (active)
COc1cc(C(CCN2CCN(c3ccccc3)CC2)c2c(OC)cc(OC)c3ccc(=O)oc23)cc(OC)c1OC (centres undefined)		13.1 µM (active)
